Results taken from PubChem BioAssay AID1159580 (chemical genetic matrix, 2015).
Among all 5,500 compounds or so, about 2,000 (36%) were called active. Roughly 18% stayed inconclusive and do not appear here. No stated cut-off is given here; in the data, active means normalized growth mostly below about 0.91 (no sharp cut-off); inconclusive means no clear call, values can overlap the other calls; inactive means mostly above about 0.92. This is one part of the list.

Assay: chemical genetic growth profiling, strain panel (AID 1159580);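 further: tested at 20 µM; growth read once vehicle control cultures reached saturation at 30 °C; 1 = growth at the plate median or of vehicle wells; lower values mean less growth of the strain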
Settings: growth OD

Measured: normalized growth

O=C(O)CCC(=O)c1ccc(-c2ccccc2)cc1
active: S. cerevisiae deletion strains, locus YKL009W, strain mrt4, hits give low values 0.799 | S. cerevisiae deletion strains, locus YLR262C, strain YPT6 (second series), hits give low values 0.765 | S. cerevisiae deletion strains, locus YNL183C, strain NPR1, hits give low values 0.724 | S. cerevisiae deletion strains, locus YNL271C, strain bni1, hits give low values 0.909 | S. cerevisiae deletion strains, locus YNL298W, strain CLA4, hits give low values 0.826 | S. cerevisiae deletion strains, locus YOR231W, strain MKK1, hits give low values 0.724 | S. cerevisiae deletion strains, locus YPL256C, strain CLN2, hits give low values 0.78
inactive: S. cerevisiae deletion strains, locus YKL068W, hits give low values 1 | S. cerevisiae deletion strains, locus YKL085W, strain MDH1 (second series), hits give low values 0.939 | S. cerevisiae deletion strains, locus YKL085W, strain MDH1, hits give low values 0.939 | S. cerevisiae deletion strains, locus YKL160W, strain elf1, hits give low values 0.961 | S. cerevisiae deletion strains, locus YKL190W, strain CNB1, hits give low values 0.996 | S. cerevisiae deletion strains, locus YKR001C, strain vps1, hits give low values 0.92 | S. cerevisiae deletion strains, locus YKR026C, strain gcn3, hits give low values 0.944 | S. cerevisiae deletion strains, locus YKR091W, strain srl3, hits give low values 0.979 | S. cerevisiae deletion strains, locus YLL001W, strain dnm1, hits give low values 0.947 | S. cerevisiae deletion strains, locus YLL026W, hits give low values 0.989 | S. cerevisiae deletion strains, locus YLL041C, strain sdh2, hits give low values 0.979 | S. cerevisiae deletion strains, locus YLR027C, strain aat2, hits give low values 0.978 | S. cerevisiae deletion strains, locus YLR039C, strain RIC1, hits give low values 0.855 | S. cerevisiae deletion strains, locus YLR058C, strain SHM2, hits give low values 0.978 | S. cerevisiae deletion strains, locus YLR102C, strain apc9, hits give low values 0.981 | S. cerevisiae deletion strains, locus YLR113W, strain HOG1, hits give low values 0.865 | S. cerevisiae deletion strains, locus YLR221C, strain rsa3, hits give low values 0.997 | S. cerevisiae deletion strains, locus YLR258W, strain gsy2, hits give low values 1 | S. cerevisiae deletion strains, locus YLR262C, strain YPT6, hits give low values 0.821 | S. cerevisiae deletion strains, locus YLR268W, strain sec22, hits give low values 0.894 | S. cerevisiae deletion strains, locus YLR320W, strain mms22, hits give low values 1.01 | S. cerevisiae deletion strains, locus YLR330W, strain CHS5, hits give low values 0.994 | S. cerevisiae deletion strains, locus YLR342W, strain FKS1 (second series), hits give low values 0.986 | S. cerevisiae deletion strains, locus YLR342W, strain FKS1, hits give low values 0.934 | S. cerevisiae deletion strains, locus YLR357W, strain rsc2, hits give low values 0.903 | S. cerevisiae deletion strains, locus YLR370C, strain arc18, hits give low values 0.984 | S. cerevisiae deletion strains, locus YLR371W, strain rom2, hits give low values 0.962 | S. cerevisiae deletion strains, locus YLR384C, strain iki3, hits give low values 0.964 | S. cerevisiae deletion strains, locus YLR418C, strain cdc73, hits give low values 0.902 | S. cerevisiae deletion strains, locus YML016C, strain PPZ1, hits give low values 0.988 | S. cerevisiae deletion strains, locus YML032C, strain rad52, hits give low values 0.938 | S. cerevisiae deletion strains, locus YML120C, strain ndi1, hits give low values 0.971 | S. cerevisiae deletion strains, locus YML124C, strain tub3, hits give low values 0.981 | S. cerevisiae deletion strains, locus YMR058W, strain fet3, hits give low values 0.978 | S. cerevisiae deletion strains, locus YMR078C, strain ctf18, hits give low values 0.963 | S. cerevisiae deletion strains, locus YMR125W, strain sto1, hits give low values 0.979 | S. cerevisiae deletion strains, locus YMR129W, hits give low values 0.987 | S. cerevisiae deletion strains, locus YMR205C, strain PFK2, hits give low values 0.974 | S. cerevisiae deletion strains, locus YMR223W, strain ubp8, hits give low values 0.974 | S. cerevisiae deletion strains, locus YMR231W, strain pep5, hits give low values 0.972 | S. cerevisiae deletion strains, locus YMR263W, strain SAP30, hits give low values 0.972 | S. cerevisiae deletion strains, locus YMR307W, strain GAS1, hits give low values 0.939 | S. cerevisiae deletion strains, locus YNL067W, strain RPL9B, hits give low values 0.957 | S. cerevisiae deletion strains, locus YNL071W, strain lat1, hits give low values 0.951 | S. cerevisiae deletion strains, locus YNL128W, strain TEP1, hits give low values 0.982 | S. cerevisiae deletion strains, locus YNL153C, strain GIM3, hits give low values 0.985 | S. cerevisiae deletion strains, locus YNL209W, strain ssb2, hits give low values 0.993 | S. cerevisiae deletion strains, locus YNL233W, strain BNI4, hits give low values 0.97 | S. cerevisiae deletion strains, locus YNL248C, strain rpa49, hits give low values 0.993 | S. cerevisiae deletion strains, locus YNL250W, strain rad50, hits give low values 0.977 | S. cerevisiae deletion strains, locus YNL307C, strain MCK1, hits give low values 0.963 | S. cerevisiae deletion strains, locus YNL322C, strain KRE1 (second series), hits give low values 0.97 | S. cerevisiae deletion strains, locus YNL322C, strain KRE1, hits give low values 0.998 | S. cerevisiae deletion strains, locus YNR049C, strain mso1, hits give low values 0.987 | S. cerevisiae deletion strains, locus YNR052C, strain pop2, hits give low values 0.972 | S. cerevisiae deletion strains, locus YOL006C, strain TOP1, hits give low values 0.889 | S. cerevisiae deletion strains, locus YOL012C, strain htz1 0.779 | S. cerevisiae deletion strains, locus YOL147C, strain pex11, hits give low values 0.98 | S. cerevisiae deletion strains, locus YOR001W, strain rrp6, hits give low values 0.955 | S. cerevisiae deletion strains, locus YOR061W, strain CKA2, hits give low values 0.956 | S. cerevisiae deletion strains, locus YOR069W, strain VPS5, hits give low values 0.987 | S. cerevisiae deletion strains, locus YOR070C, strain gyp1, hits give low values 0.988 | S. cerevisiae deletion strains, locus YOR080W, strain dia2, hits give low values 0.979 | S. cerevisiae deletion strains, locus YOR083W, strain WHI5, hits give low values 0.953 | S. cerevisiae deletion strains, locus YOR106W, strain vam3, hits give low values 0.935 | S. cerevisiae deletion strains, locus YOR136W, strain idh2, hits give low values 0.968 | S. cerevisiae deletion strains, locus YOR144C, strain elg1, hits give low values 0.972 | S. cerevisiae deletion strains, locus YOR184W, strain ser1, hits give low values 0.905 | S. cerevisiae deletion strains, locus YOR265W, strain rbl2, hits give low values 0.996 | S. cerevisiae deletion strains, locus YOR270C, strain vph1, hits give low values 0.95 | S. cerevisiae deletion strains, locus YOR290C, strain snf2, hits give low values 0.978 | S. cerevisiae deletion strains, locus YOR316C, strain cot1, hits give low values 0.984 | S. cerevisiae deletion strains, locus YPL051W, strain arl3, hits give low values 0.958 | S. cerevisiae deletion strains, locus YPL055C, strain LGE1, hits give low values 0.973 | S. cerevisiae deletion strains, locus YPL078C, strain atp4, hits give low values 0.941 | S. cerevisiae deletion strains, locus YPL106C, strain sse1, hits give low values 1.06 | S. cerevisiae deletion strains, locus YPL240C, strain hsp82, hits give low values 0.999 | S. cerevisiae deletion strains, locus YPL241C, strain CIN2, hits give low values 0.996 | S. cerevisiae deletion strains, locus YPR119W, strain clb2, hits give low values 0.972 | S. cerevisiae deletion strains, locus YPR141C, strain kar3, hits give low values 1.01 | S. cerevisiae deletion strains, locus YPR163C, strain tif3, hits give low values 0.967 | S. cerevisiae deletion strains, locus YPR167C, strain met16, hits give low values 0.967 | S. cerevisiae deletion strains, strain wtn01, hits give low values 0.932 | S. cerevisiae strains, strain wild type, hits give low values 0.99
